Records with an inconclusive call do not appear. Activity calls are given as the source filed them. Calls follow the shape of the dose curve; as a rule, active = well fitted curve in the direction sought with a large enough effect; inconclusive = small, poorly fitted or top-dose-only effect, or another doubt; inactive = no such curve, though single readings can be large; an effect the other way counts as inactive or inconclusive.
Assays:
[1] = qHTS of pediatric cancer cell lines to identify multiple opportunities for drug repurposing: Primary screen for NB-EBc1 cells (AID 1347095)
Procedure, shortened: (§1)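 Cells seeded at 500-1,000 cells/well in growth media, rested 5 hours at 37 degrees C, 5% CO2, then dosed; MIPE compounds at 11-point (from 0.78 nM) and NPC at 8-point (from 0.59 nM) final concentrations. Viability by CellTiter-Glo luminescence after 48 hours.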

[2] = qHTS of pediatric cancer cell lines to identify multiple opportunities for drug repurposing: Primary screen for U-2 OS cells (AID 1347096); also: nearly all actives have a fitted effect of over 50% in size
Procedure, shortened: (§2)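 Cells (500-1,000/well) in growth media were settled 5 h at 37 degrees C, then given compounds for 48 h. Viability was read as CellTiter-Glo luminescence. Primary runs used MIPE at 11 points (0.78 nM-46 µM) and NPC at 8 points (0.59 nM-46 µM); follow-ups used 11 points.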

[3] = qHTS of pediatric cancer cell lines to identify multiple opportunities for drug repurposing: Primary screen for Saos-2 cells (AID 1347097); also: nearly all actives have a fitted effect of over 40% in size
Procedure, shortened: as §1

[4] = qHTS of pediatric cancer cell lines to identify multiple opportunities for drug repurposing: Primary screen for SK-N-SH cells (AID 1347098);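 also: DMSO served as neutral control and bortezomib at 2.3 µM as positive control; nearly all actives have a fitted effect of over 65% in size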
Procedure, shortened: (§3)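 Cells (500-1,000/well) rested 5 h, then received compounds for 48 h; metabolically active cells were measured by CellTiter-Glo luminescence. Final concentrations spanned up to 46 µM (MIPE, 11-point) or 0.59 nM-46 µM (NPC, 8-point) in primary screens, 11-point in follow-ups.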

[5] = qHTS of pediatric cancer cell lines to identify multiple opportunities for drug repurposing: Primary screen for NB1643 cells (AID 1347099); also: nearly all actives have a fitted effect of over 50% in size
Procedure, shortened: as §1

[6] = qHTS of pediatric cancer cell lines to identify multiple opportunities for drug repurposing: Primary screen for LAN-5 cells (AID 1347100)
Procedure, shortened: as §2

[7] = qHTS of pediatric cancer cell lines to identify multiple opportunities for drug repurposing: Primary screen for BT-12 cells (AID 1347101); also: nearly all actives have a fitted effect of over 25% in size
Procedure, shortened: as §3

[8] = qHTS of pediatric cancer cell lines to identify multiple opportunities for drug repurposing: Primary screen for Rh18 cells (AID 1347102); also: nearly all actives have a fitted effect of over 65% in size
Procedure, shortened: as §2

[9] = qHTS of pediatric cancer cell lines to identify multiple opportunities for drug repurposing: Primary screen for OHS-50 cells (AID 1347103); also: nearly all actives have a fitted effect of over 40% in size
Procedure, shortened: as §3

[10] = qHTS of pediatric cancer cell lines to identify multiple opportunities for drug repurposing: Primary screen for RD cells (AID 1347104); also: nearly all actives have a fitted effect of over 55% in size
Procedure, shortened: as §1

[11] = qHTS of pediatric cancer cell lines to identify multiple opportunities for drug repurposing: Primary screen for MG 63 (6-TG R) cells (AID 1347105); also: nearly all actives have a fitted effect of over 50% in size
Procedure, shortened: as §1

[12] = qHTS of pediatric cancer cell lines to identify multiple opportunities for drug repurposing: Primary screen for control Hh wild type fibroblast cells (AID 1347106);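 also: series mostly up to about 46 µM; a drop in luminescence marks cytotoxicity and a rise apparent proliferation; nearly all actives have a fitted effect of over 55% in size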
Procedure, shortened: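 Viability after 48 h compound treatment at 37C, 500-1,000 cells/well, read as ATP luminescence with CellTiter-Glo. Primary screens used 11-point (MIPE, 0.78 nM-46 µM) or 8-point (NPC, 0.59 nM-46 µM) final concentrations; follow-up screens used 11-point dilutions.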

[13] = qHTS of pediatric cancer cell lines to identify multiple opportunities for drug repurposing: Primary screen for Rh30 cells (AID 1347107); also: series mostly up to about 46 µM; nearly all actives have a fitted effect of over 75% in size
Procedure, shortened: as §2

[14] = qHTS of pediatric cancer cell lines to identify multiple opportunities for drug repurposing: Primary screen for Rh41 cells (AID 1347108);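 also: series mostly up to about 46 µM; luminescence drop marks cytotoxic hits; nearly all actives have a fitted effect of over 70% in size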
Procedure, shortened: as §1

Measured: Potency

CN1[C@@H]2CC[C@H]1CC(NC(=O)n1c(=O)[nH]c3ccccc31)C2 (some centres not stated)
inactive: all assays above

O=C(CCCCC(=O)Nc1c(I)cc(I)c(C(=O)O)c1I)Nc1c(I)cc(I)c(C(=O)O)c1I
inactive: all assays above

CC(C)C(=O)Nc1cccc(C(F)(F)F)c1
inactive: all assays above

CCN(CC)CC(=O)Oc1ccc(NC(C)=O)cc1
inactive: all assays above

[O-][n+]1cccc(/C(Cl)=N/OC[C@@H](O)CN2CCCCC2)c1
inactive: all assays above

OC1(c2ccccc2)CCNCC1
inactive: all assays above

CN1N=C(C(N)=O)CCC1=O
inactive: all assays above

CCCCCCCCCCCCCCCCCCN(C)C
inactive: all assays above

Cc1onc(-c2ccccc2)c1C(=O)Cl
inactive: all assays above

CCOc1c(N2CCOCC2)cnn(C)c1=O
inactive: all assays above

O=C(O)[C@@H](O)[C@H](O)[C@H](O)[C@@H](O)C(=O)O
inactive: all assays above

O=C(O)c1ccc(OCCN2CCCCC2)cc1
inactive: all assays above

CN1Cc2cc(C(=O)N3CCC(C4CCNCC4)CC3)ccc2N[C@@H](CC(=O)O)C1=O
inactive: all assays above

C/C(=N/NC(=O)c1ccncc1)C(=O)O
inactive: all assays above

CCCCCC1Nc2cc(C(F)(F)F)c(S(N)(=O)=O)cc2S(=O)(=O)N1 (configuration not stated)
inactive: all assays above

O=C1c2ccccc2CCc2ccccc21
inactive: all assays above

Cc1oc(=O)oc1COC(=O)[C@@H]1N2C(=O)[C@@H](NC(=O)[C@H](N)c3ccccc3)[C@H]2SC1(C)C
inactive: all assays above

CC(C)(C)c1ccc(C(=O)CCCCl)cc1
inactive: all assays above

Reference: PubChem BioAssay (NCATS)
